Results taken from PubChem BioAssay AID652154 (Broad Institute, 2013).
The campaign covered roughly 360,000 compounds. About 4,200 (1.2%) were called active.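 How the source made its calls: active means mean replicate inhibition at least 60% with every replicate also reaching 60%; inconclusive means only one of the two criteria is met; inactive means mean below 60% and not all replicates reaching 60%.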 This excerpt belongs to a sample that is enriched for actives.

Test: PAX8 transcriptional activity inhibition in RMG-I – RMG-I cells, luciferase, single concentration, primary screen (AID 652154);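 further: luciferase light reporting Pax8 driven TPO promoter activity; plate controls were median of neutral control wells for no effect and mitoxantrone controls for full effect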
Settings: RMG-I TPO-luciferase reporter, SteadyGlo, 24 h; at 12.6 µM; active compounds read high

inhibition, active:
COc1ccc(S(=O)(=O)Nc2ccc3c(c2)C(=O)N([C@@H](C)CO)C[C@H](C)[C@H](CN(C)Cc2ccc(C(F)(F)F)cc2)OCCCC[C@@H](C)O3)cc1 94.8%, Cc1ccc(-c2csc(NC3OC(=O)c4ccccc43)n2)cc1 (stereo not drawn) 92.3%, COc1cccc(S(=O)(=O)N(C)C[C@@H]2Oc3cc(C4=CCCCC4)ccc3S(=O)(=O)N([C@H](C)CO)C[C@H]2C)c1 65.8%, O=C(Nc1ccccc1Cl)/C(Cl)=C(\Cl)S(=O)c1ccccc1 (stereo not drawn) 111%, Cc1ccc(S(=O)(=O)N(C)C[C@@H]2OCCCC[C@@H](C)Oc3ccc(NS(=O)(=O)c4ccc(F)cc4)cc3C(=O)N([C@H](C)CO)C[C@H]2C)cc1 65.5%, COC(=O)/C=C\C(=O)Nc1cccc([N+](=O)[O-])c1 87.5%, Cc1ccc(S(=O)(=O)Nc2ccc3c(c2)C(=O)N([C@@H](C)CO)C[C@@H](C)[C@@H](CN(C)Cc2ccc(C(F)(F)F)cc2)OCCCC[C@@H](C)O3)cc1 105%, CCCC(O)(CCC)C(=O)NN(C(=O)CCl)c1cccc(C)c1 76.1%, S=c1[nH]nc(-c2cccnc2)n1/N=C/C(Cl)=C\c1ccccc1 72.4%, CC1CCCCC1NC(=O)/C(C#N)=C/C=C/c1ccccc1[N+](=O)[O-] (stereo not drawn) 91.1%, C[C@@H]1CCCCO[C@@H](CN(C)Cc2ccccc2)[C@H](C)CN([C@H](C)CO)C(=O)c2cc(NC(=O)Nc3cccc4ccccc34)ccc2O1 73.4%

inhibition, inactive:
COc1ccc(-c2csc3ncnc(N4CCN(S(=O)(=O)c5ccccc5C#N)CC4)c23)cc1 9.25%, COc1ccc(S(=O)(=O)Nc2ccc3c(c2)C(=O)N([C@@H](C)CO)C[C@H](C)[C@@H](CN(C)S(=O)(=O)c2ccc(C)cc2)OCCCC[C@@H](C)O3)cc1 31.9%, O=C(Nc1ccccc1)Nc1ccc2c(c1)[C@@H]1C[C@@H](CC(=O)N3CCCCC3)O[C@H](CO)[C@@H]1O2 -0.47%, Cc1[nH]c2ccccc2c1C(=O)COC(=O)c1c(-c2ccccc2)noc1C 20.4%, C[C@H](CO)N1C[C@H](C)[C@@H](CN(C)C)OCCCC[C@H](C)Oc2ccc(NC(=O)C3CCCCC3)cc2C1=O -11.4%, O=C(c1ccc(F)cc1)N1CC(=O)N2[C@H](C1)[C@@H](c1ccc(C#CC3CC3)cc1)[C@@H]2CO 27.2%, CC(=O)c1ccc(S(=O)(=O)NCc2nnnn2-c2ccccc2)cc1 3.71%, O=C(NS(=O)(=O)c1cccs1)[C@H]1O[C@@H](n2ccc(=O)[nH]c2=O)[C@H](O)[C@@H]1O -7.69%, COc1cccc(CNC(=O)C[C@H]2CC[C@@H](NC(=O)C3CCC3)[C@@H](CO)O2)c1 -6.76%, Cc1ccc(S(=O)(=O)N(C)C[C@H]2Oc3ccc(NS(=O)(=O)c4ccccc4)cc3CC(=O)N([C@@H](C)CO)C[C@H]2C)cc1 -2.41%, O=C(C[C@@H]1CC[C@@H]2[C@H](COC[C@@H](O)CN2Cc2ccc(F)cc2)O1)NCc1ccncn1 -11.3%, COc1ccc(S(=O)(=O)N2CCCCN3[C@@H](CO)[C@@H](c4ccc(C#CCC(C)C)cc4)[C@@H]3C2)cc1 46.7%, CO[C@H]1O[C@H](CO)[C@@H](OC(=O)Nc2ccccc2)[C@H](OC(=O)Nc2ccc3c(c2)OCO3)[C@H]1OC(=O)Nc1ccc2c(c1)OCO2 16.9%, CCCCCc1c(-c2cccc(Br)c2)ncn1CCc1ccccc1OC 9.05%, C[C@@H]1CN([C@H](C)CO)C(=O)c2cc(NC(=O)c3ccncc3)ccc2O[C@@H]1CN(C)C(=O)Nc1ccc(F)cc1 -12.7%, C[C@@H]1CCCCO[C@@H](CN(C)S(C)(=O)=O)[C@H](C)CN([C@@H](C)CO)C(=O)c2cc(NS(=O)(=O)c3ccc(F)cc3)ccc2O1 6.52%, COc1cccc(-c2cnc3c(c2)C(=O)N([C@H](C)CO)C[C@H](C)[C@@H](CN(C)Cc2ccc(C(=O)O)cc2)O3)c1 9.85%, OC[C@@H]1[C@H](c2ccc(C#CC3CC3)cc2)[C@@H]2CN(CCC(F)(F)F)CCCCN12 -6.92%, CNC(=O)C[C@@H]1CC[C@@H]2[C@@H](COc3ccc(NC(=O)c4ccc(F)cc4)cc3C(=O)N2C)O1 -7.92%, O=C(C[C@@H]1CC[C@@H]2[C@H](COC[C@H](O)CN2C(=O)c2ccncc2)O1)NCc1cc(F)cc(F)c1 -12.3%, Cc1noc(C)c1NC(=O)N(C)C[C@@H]1OCCCC[C@H](C)Oc2ccc(NC(=O)C3CCCCC3)cc2C(=O)N([C@H](C)CO)C[C@@H]1C 9.59%, OC[C@H]1[C@@H](c2ccc(-c3ccccc3F)cc2)[C@@H]2CN(Cc3ccncc3)CCCCN12 17.2%, Cc1ccc(S(=O)(=O)N(C)C[C@@H]2OCCCC[C@@H](C)Oc3ccc(NS(=O)(=O)c4ccccc4)cc3C(=O)N([C@H](C)CO)C[C@@H]2C)cc1 -6.72%, O=C(C[C@H]1CC[C@@H](NC(=O)Nc2cc(F)ccc2F)[C@@H](CO)O1)NCc1ccncn1 0.809%, COc1ccc(S(=O)(=O)N2CCCCN3[C@H](C2)[C@H](c2ccc(C4=CCCC4)cc2)[C@@H]3CO)cc1 9.85%, C[C@H](CO)N1C[C@H](C)[C@@H](CN(C)C(=O)Nc2ccc3c(c2)OCO3)Oc2ccc(NC(=O)NC3CCCCC3)cc2CC1=O -23.2%, Cc1ccc(S(=O)(=O)Nc2ccc3c(c2)CC(=O)N([C@@H](C)CO)C[C@H](C)[C@H](CN(C)Cc2ccccc2)O3)cc1 -12.9%, CCC(=O)Nc1ccc2c(c1)C(=O)N(C)[C@@H]1CC[C@@H](CC(=O)Nc3cccc(OC)c3)O[C@@H]1CO2 8.78%, CCCN(C)C[C@H]1OCCCC[C@@H](C)Oc2ccc(NC(=O)CCC(F)(F)F)cc2C(=O)N([C@H](C)CO)C[C@H]1C 8.93%, C[C@@H]1CN([C@@H](C)CO)C(=O)Cc2cc(NC(=O)CCN3CCOCC3)ccc2O[C@@H]1CN(C)CC1CC1 -46.4%, CCOC(=O)C1CCN(S(=O)(=O)c2ccc3c(c2)N(C(C)=O)CCO3)CC1 8.01%, Cc1ccc(S(=O)(=O)Nc2ccc3c(c2)C(=O)N([C@H](C)CO)C[C@@H](C)[C@@H](CN(C)C(=O)CCC(F)(F)F)OCCCC[C@@H](C)O3)cc1 -2.28%, O=C(C[C@@H]1CC[C@H]2[C@@H](COC[C@@H](O)CN2C(=O)c2ccc3c(c2)OCO3)O1)NC1CCCC1 -8.12%, O=C(NCCN1CCOCC1)c1ccc2c(c1)N(Cc1cccc(Cl)c1)C(=O)c1ccccc1S2(=O)=O -1.71%, CCNC(=O)[C@H]1[C@H](CO)[C@H]2Cn3c(ccc(-c4ccc(OC)cc4)c3=O)[C@H]2N1Cc1ccccc1 21.7%, COc1ccccc1CNC(=O)C[C@H]1CC[C@@H](NC(=O)CN(C)C)[C@@H](CO)O1 -11.2%, Cc1cc(C(=O)Nc2cccc3c2O[C@@H](CN(C)C(=O)Nc2ccc(F)cc2)[C@H](C)CN([C@@H](C)CO)C3=O)n(C)n1 7.05%, COc1cccc(C(=O)Nc2nnc(S(=O)(=O)N(C)c3ccccc3)s2)c1 2.52%, CCCNC(=O)C[C@H]1CC[C@H]2[C@H](COc3ccc(NC(=O)CC)cc3C(=O)N2C)O1 -14.6%, Brc1ccc(COCCc2cn(Cc3ccccc3)c3ccccc23)cc1 -11.9%, C[C@@H]1CCCCO[C@@H](CN(C)S(=O)(=O)c2cccs2)[C@@H](C)CN([C@@H](C)CO)C(=O)c2cc(NS(=O)(=O)c3ccc(F)cc3)ccc2O1 32%, COc1ccc(S(=O)(=O)Nc2ccc3c(c2)CC(=O)N([C@H](C)CO)C[C@H](C)[C@H](CN(C)Cc2ccc(C(F)(F)F)cc2)O3)cc1 7.06%, O=C(C1CCOCC1)N1C[C@H]2[C@@H](c3ccccc31)[C@@H](CO)N2Cc1ccccc1F -11.6%, O=C(CN1CCOCC1)N1CCCCN2[C@@H](CO)[C@H](c3ccc(/C=C/c4ccccc4)cc3)[C@@H]2C1 -11.5%, CCCNC(=O)N1CC2(C1)[C@H](c1ccccc1)[C@@H](CO)N2Cc1cccc(Cl)c1 8.51%
